Results filed as inconclusive are left out. The source made the active and inactive calls. Unless noted, the call rests on the fitted dose curve; in most records, active means well fitted curve in the direction sought with a large enough effect; inconclusive means small, poorly fitted or top-dose-only effect, or another doubt; inactive means no such curve, though single readings can be large; an effect the other way counts as inactive or inconclusive.
How the values were obtained:
[1] = Quantitative High-Throughput drug screen in 47 multiple myeloma cell lines against the NCATS MIPE library collection: OPM1_PLB cell viability assay (AID 1918989); further: nearly all actives have a fitted effect of over 40% in size; further: potency means the concentration at half of the fitted maximal effect
In short: (§1)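 Cells were exposed to library compounds for 48 hours, after which ATP was measured by CellTiter-Glo. Signal was taken as median relative luminescence units.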

[2] = Quantitative High-Throughput drug screen in 47 multiple myeloma cell lines against the NCATS MIPE library collection: RPMI8226_ATCC cell viability assay (AID 1919871); further: nearly all actives have a fitted effect of over 30% in size; further: potency means the concentration at half of the fitted maximal effect
In short: as §1

[3] = Quantitative High-Throughput drug screen in 47 multiple myeloma cell lines against the NCATS MIPE library collection: OPM2_DSMZ cell viability assay (AID 1919872); further: nearly all actives have a fitted effect of over 30% in size
In short: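 Myeloma cell lines, 500 cells per well, exposed to MIPE 4.0 library compounds for 48 h at 37C, 5% CO2. Viability from ATP by CellTiter-Glo luminescence; normalised to DMSO (100%) and media-only (0%) wells.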

[4] = Quantitative High-Throughput drug screen in 47 multiple myeloma cell lines against the NCATS MIPE library collection: KMS11_JCRBsus cell viability assay (AID 1919873); further: nearly all actives have a fitted effect of over 50% in size; further: potency means the concentration at half of the fitted maximal effect
In short: as §1

[5] = Quantitative High-Throughput drug screen in 47 multiple myeloma cell lines against the NCATS MIPE library collection: KMS28BM_JCRB cell viability assay (AID 1919874); further: nearly all actives have a fitted effect of over 35% in size
In short: as §1

[6] = qHTS drug screen for cell cycle checkpoint inhibitors in PARPi-resistant BRCA-mutant ovarian cancer cell lines. (AID 1963452; calls by dose curve); conditions: PEO1/OlaR viability, CellTiter-Glo luminescence, 96 h, stronger effect = lower value
In short: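 PEO1, PEO4 and PEO1/OlaR ovarian cancer cells, 600 per well, exposed 96 h at 37C to a dilution series. Viability read by CellTiter-Glo luminescence, normalized to DMSO and empty wells; activity summarized as Z-AUC.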

[7] = qHTS for identification of novel therapeutic agents for treatment of microphthalmiaassociated transcription factor (MiT) renal cell carcinoma (RCC) (AID 1963991); conditions: CellTiter-Glo, 48 h, stronger effect = lower value
In short: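 Three TFE3-fusion RCC lines (UOK109, UOK124, UOK145), 500 cells/well in complete medium, were treated with MIPE 4.0 compounds for 48 hours at 37 C. Viability was by CellTiter-Glo luminescence, normalized to DMSO (100%) and empty wells (0%); curves fitted over 11 concentrations.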

[8] = Quantitative High-Throughput drug screen in 47 multiple myeloma cell lines against the NCATS MIPE library collection: SKMM1_PLB cell viability assay (AID 1919863); conditions: SKMM1 myeloma viability, CellTiter-Glo ATP, 48 h; viability: stronger effect = lower value; further: potency means the concentration at half of the fitted maximal effect; nearly all actives have a fitted effect of over 35% in size
In short: as §1

[9] = Quantitative High-Throughput drug screen in 47 multiple myeloma cell lines against the NCATS MIPE library collection: U266_ATCC cell viability assay (AID 1919864); further: potency means the concentration at half of the fitted maximal effect; nearly all actives have a fitted effect of over 35% in size
In short: as §1

[10] = Quantitative High-Throughput drug screen in 47 multiple myeloma cell lines against the NCATS MIPE library collection: UTMC2_PLB cell viability assay (AID 1919868); further: nearly all actives have a fitted effect of over 55% in size
In short: as §1

[11] = Quantitative High-Throughput drug screen in 47 multiple myeloma cell lines against the NCATS MIPE library collection: PCM6_Riken cell viability assay (AID 1919870); further: nearly all actives have a fitted effect of over 30% in size
In short: as §1

[12] = qHTS profiling for inhibitors of Plasmodium falciparum proliferation (AID 504749); further: potency means the concentration at half of the fitted maximal effect;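 on activity, negative = inhibition: 0% = DMSO vehicle and full inhibition = artemisinin control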; on all read-outs here: nearly all actives have a fitted effect of over 60% in size; conditions: P. falciparum in erythrocytes, SYBR Green DNA, 72 h; for activity, negative = inhibition: at 28.7 µM (top of the series)
In short: (§2)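 Each compound contacts P. falciparum-infected red blood cells for 72 h at 37 C; lysis buffer (Tris, EDTA, saponin, Triton X, SYBR Green I) is added and fluorescence measured next morning; values normalized to controls.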

[13] = system: 3D7; test: as above; conditions: P. falciparum in erythrocytes, SYBR Green DNA, 72 h; series mostly up to 28.7 µM
In short: as §2

[14] = system: 7G8; test: as above; conditions: P. falciparum in erythrocytes, SYBR Green DNA, 72 h; series mostly up to 28.7 µM
In short: as §2

[15] = Quantitative High-Throughput drug screen in 47 multiple myeloma cell lines against the NCATS MIPE library collection: VP6_DJ cell viability assay (AID 1919867); further: nearly all actives have a fitted effect of over 40% in size
In short: as §1

[16] = measured here: PEO1 parental Z-AUC
[17] = TFE3-RCC UOK109 viability, measured here: UOK109 Z-AUC
[18] = TFE3-RCC viability, measured here: UOK124 Z-AUC
[19] = TFE3-RCC viability, measured here: UOK145 Z-AUC

## CC(C)C[C@H](CN)CC(=O)O
[1]
  Potency: inactive
[2]
  Potency: inactive
[3]
  outcome: inactive
[4]
  Potency: inactive
[5]
  outcome: inactive
[6]
  Z-AUC: 1.17 (inactive)
[6]; [16]
  Z-AUC: 0.458
[6]; measured here: PEO4 Z-AUC
  Z-AUC: 0.548
[7]; [17]
  z-score: -0.701
[7]; [18]
  z-score: 0.851
[7]; [19]
  z-score: 0.709

## C[C@]12CCC(=O)C=C1CC[C@@H]1[C@H]3CC[C@](C)(O)[C@@]3(C)CC[C@@H]12
[1]
  Potency: inactive
[8]
  Potency: 30.3 µM (active)
[9]
  Potency: 38.2 µM (active)
[10]
  Potency: inactive
[2]
  Potency: 38.2 µM (active)
[4]
  Potency: 42.9 µM (active)

## C[C@]12CC[C@H]3[C@@H](CC[C@@]45O[C@H]4C(O)=C(C#N)C[C@]35C)[C@H]1CC[C@H]2O
[1]
  Potency: inactive
[10]
  Potency: inactive
[11]
  Potency: inactive
[2]
  Potency: inactive
[3]
  outcome: inactive
[4]
  Potency: inactive
[5]
  outcome: inactive

## C[C@]12CC[C@@H]3c4ccc(OC(=O)N(CCCl)CCCl)cc4CC[C@H]3[C@@H]1CC[C@@H]2OP(=O)(O)O
[1]
  Potency: inactive
[11]
  Potency: inactive
[2]
  Potency: inactive
[3]
  outcome: inactive
[4]
  Potency: inactive
[5]
  outcome: inactive
[6]
  Z-AUC: 0.291 (inactive)
[6]; [16]
  Z-AUC: 1.75
[6]; measured here: PEO4 Z-AUC
  Z-AUC: 1.95

## O=c1[nH]oc2c1CCNC2
[12]; parasite line A
  activity, negative = inhibition: 3.02% (inactive)
[12]; parasite line B
  activity, negative = inhibition: 15.3% (inactive)
[13]
  Potency: inactive
[14]
  Potency: inactive

## CN1C[C@H](C(=O)N[C@]2(C)O[C@@]3(O)[C@@H]4CCCN4C(=O)[C@H](Cc4ccccc4)N3C2=O)C=C2c3cccc4[nH]cc(c34)C[C@H]21
[12]; parasite line A
  Potency: 1.41 µM (active)
[12]; parasite line B
  Potency: 1.58 µM (active)
[13]
  Potency: 0.891 µM (active)
[14]
  Potency: 0.0794 µM (active)

## C[C@]12CC[C@@H]3c4ccc(OC(=O)N(CCCl)CCCl)cc4CC[C@H]3[C@@H]1CC[C@@H]2O
[12]; parasite line A
  activity, negative = inhibition: 15.2% (inactive)
[12]; parasite line B
  activity, negative = inhibition: 2.03% (inactive)
[13]
  Potency: inactive
[14]
  Potency: inactive

## NC(=O)CS(=O)C(c1ccccc1)c1ccccc1 (centres undefined)
[12]; parasite line A
  activity, negative = inhibition: 11.3% (inactive)
[12]; parasite line B
  activity, negative = inhibition: 9.97% (inactive)
[13]
  Potency: inactive

## NCCc1ccc(O)cc1
[12]; parasite line A
  activity, negative = inhibition: 8.86% (inactive)
[12]; parasite line B
  activity, negative = inhibition: 7.85% (inactive)
[13]
  Potency: inactive
[14]
  Potency: inactive

## Nc1nc(N)nc(NC2CC2)n1
[12]; parasite line A
  activity, negative = inhibition: -13.5% (inactive)
[12]; parasite line B
  activity, negative = inhibition: 1.17% (inactive)
[13]
  Potency: inactive
[14]
  Potency: inactive

## O=P1(N(CCCl)CCCl)NCCCO1 (centres undefined)
[1]
  Potency: 13.2 µM (active)
[15]
  Potency: inactive
[3]
  outcome: inactive
[6]
  Z-AUC: 1.32 (inactive)
[6]; [16]
  Z-AUC: 1.49
[6]; measured here: PEO4 Z-AUC
  Z-AUC: 1.45
[7]; [17]
  z-score: 0.655
[7]; [18]
  z-score: 0.953
[7]; [19]
  z-score: 1.4
[12]; parasite line A
  activity, negative = inhibition: 11.3% (inactive)
[12]; parasite line B
  activity, negative = inhibition: 6.9% (inactive)
[13]
  Potency: inactive
[14]
  Potency: inactive

## COC(=O)C(c1ccccc1)C1CCCCN1 (centres undefined)
[12]; parasite line A
  activity, negative = inhibition: 10.8% (inactive)
[12]; parasite line B
  activity, negative = inhibition: 13.8% (inactive)
[13]
  Potency: inactive

## O=C1Nc2ccc(Cl)cc2C(c2ccccc2Cl)=NC1O (centres undefined)
[12]; parasite line A
  activity, negative = inhibition: 2.17% (inactive)
[12]; parasite line B
  activity, negative = inhibition: -14% (inactive)
[13]
  Potency: inactive
[14]
  Potency: inactive

## Clc1cccc(SC2CCNCC2)n1
[12]; parasite line A
  activity, negative = inhibition: 12.4% (inactive)
[12]; parasite line B
  activity, negative = inhibition: 2.53% (inactive)
[13]
  Potency: inactive
